In the library only some 3.7% were active in any assay of this set; here they are far more common.
ATXN viability: reduces viability in counter-screen for ATXN expression inhibitors; S2 cells (HEK-293 line with an ATXN2-luciferase reporter) viability, CellTiter-Fluor protease fluorescence, 24 h; Potency, µM (series often up to 56.7 µM), hits mostly cytotoxic; 400,000 compounds, 0.49% hits; AID 651635; further: nearly all actives have a fitted effect of over 40% in size
ATXN2 expr inh: ATXN2 expression inhibition. Potency, µM (titrated, usually from 57 µM), inactives show top-dose activity change, negative = inhibition, actives largely listed as inhibitors. 360,000 compounds, 0.72% hits. HEK-293 ATXN2-luciferase reporter, luminescence, 24 h. AID 1745845; further: on the % scale 0 is the no-effect control and ±100 the full control effect; nearly all actives have a fitted effect of over 55% in size
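qHTS (up to 57 uM final) was run with 24 h compound exposure of reporter cells at 37 °C. Each well was multiplexed: SteadyGlo luminescence measured ATXN2-luciferase expression after a fluorogenic Gly-Phe-AFC viability readout (25 uM final).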
GLP-1R agonist: GLP-1 receptor (human) agonism; HEK293 GLP-1R CRE-luciferase, luminescence, 4-6 h; cells express a hypersensitive GLP-1R form; Potency, µM (titrated, usually from 45.6 µM), for the others: at the top dose activation, usual class: activators; 380,000 compounds, 0.007% hits; P43220; further: % of control where 0% means no effect
Target sequence (P43220 whole entry, looked up): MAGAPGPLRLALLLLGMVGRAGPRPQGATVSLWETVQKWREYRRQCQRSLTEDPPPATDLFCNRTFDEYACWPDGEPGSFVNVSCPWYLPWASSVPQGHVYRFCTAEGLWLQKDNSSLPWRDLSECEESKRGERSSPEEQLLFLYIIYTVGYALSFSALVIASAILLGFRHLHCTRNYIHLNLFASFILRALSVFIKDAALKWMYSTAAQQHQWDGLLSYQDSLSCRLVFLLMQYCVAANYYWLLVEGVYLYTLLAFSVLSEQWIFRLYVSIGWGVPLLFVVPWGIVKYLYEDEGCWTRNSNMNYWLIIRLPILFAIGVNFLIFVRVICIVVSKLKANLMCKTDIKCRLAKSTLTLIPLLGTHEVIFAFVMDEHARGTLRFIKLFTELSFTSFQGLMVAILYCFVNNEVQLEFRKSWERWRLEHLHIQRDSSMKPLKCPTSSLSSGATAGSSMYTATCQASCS
HepG2 tox-1: HepG2 cytotoxicity, counter-screen for TGF-b inhibitors. HepG2 CAGA-GFP viability, ATP luminescence, 18 h. Potency, µM (top dose mostly 46.1 µM), for the others: at the highest dose activity change, negative = cytotoxicity, hits mostly cytotoxic. 410,000 compounds, 0.76% hits
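HepG2 CAGA-GFP cells (1000/well, DMEM with 1% FBS) received compound, then TGF-beta at 500 pg/mL final, and were incubated 18 hours at 37 degrees C. Viability was read by CellTiter-Glo luminescence. Media-only wells were set as complete cell-killing and DMSO as no toxicity.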
TGFb inhibitor: inhibitors of TGF-b signaling | HepG2 CAGA-GFP TGF-b/SMAD3 reporter, GFP fluorescence, 18 h; TGF-beta stimulated, 500 pg/mL final | Potency, µM (titrated, usually from 46.1 µM), inactives show at the top dose activity, negative = inhibition, actives largely listed as inhibitors | 410,000 compounds, 1.2% hits; further: on the % scale 0 is the no-effect control and ±100 the full control effect; nearly all actives have a fitted effect of over 65% in size
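HEPG2 CAGA-GFP reporter cells (1000/well, DMEM with 1% FBS) received compounds, then recombinant TGF-beta at 500 pg/mL final for 18 hours at 37 degrees C. Per-cell GFP summed per well was normalised to unstimulated and stimulated DMSO controls before curve fitting.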
GLP-1R inv ag: acts as inverse agonist at human GLP-1 receptor; P43220; HEK293 GLP-1R CRE-luciferase, luminescence, 24 h; GLP-1R form is constitutively active; Potency, µM (titrated, usually from 38.3 µM), for inactives: at the top dose activity change, negative = inhibition, hits mostly inhibitors; 410,000 compounds, 1.6% hits; further: on the % scale 0 is the no-effect control and ±100 the full control effect; nearly all actives have a fitted effect of over 55% in size
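HEK293 cells stably co-expressing a cAMP-responsive luciferase reporter and constitutively active GLP-1R were seeded, incubated 12 h, then exposed to compounds for 24 h at 37 C. Luminescence was read 12 min after detection reagent; inverse agonists lower signal.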
TGFb CAGA inh: TGF-b pathway inhibition, cherry-pick retest; HepG2 CAGA-GFP TGF-b reporter, GFP fluorescence, 18 h; cells stimulated with TGF-beta, 500 pg/mL; 1,600 compounds, 63% hits; Potency, µM (series often up to 46.1 µM), inactives show top-dose activity, negative = inhibition, most hits filed as inhibitors; shares compounds with TGFb inhibitor; further: on the % scale 0 is the no-effect control and ±100 the full control effect; nearly all actives have a fitted effect of over 65% in size
HepG2 tox-2: counter-screen for TGF-b inhibitors: cytotoxicity in HepG2 cells. shares compounds with TGFb inhibitor. HepG2 CAGA-GFP viability, ATP luminescence, 18 h; cells stimulated with TGF-beta, 500 pg/mL. Potency, µM (titrated, usually from 46.1 µM), for inactives: at the top dose activity, negative = cytotoxicity, usual class: inhibitors. 1,600 compounds, 27% hits; further: on the % scale 0 is the no-effect control and ±100 the full control effect; nearly all actives have a fitted effect of over 70% in size
TGFb CCL64 inh: orthogonal confirmation of TGF-b inhibitors in CCL64 cells; shares compounds with TGFb inhibitor; CCL64 CAGA-GFP reporter, TGF-b stimulated, GFP fluorescence, 18 h; Potency, µM (titrated, usually from 46.1 µM), for inactives: top-dose activity, negative = inhibition, most hits filed as inhibitors; 1,600 compounds, 41% hits; AID 720536; further: nearly all actives have a fitted effect of over 65% in size
COP TGFb inh: validation of TGF-b inhibitors in HepG2 COP promoter reporter; shares compounds with TGFb inhibitor; HepG2 COP-GFP TGF-b reporter, GFP fluorescence, 18 h; cells stimulated by added recombinant TGF-beta; Potency, µM (top dose mostly 46.1 µM), for inactives: at the top dose activity, negative = inhibition, actives largely listed as inhibitors; 1,600 compounds, 3% hits; AID 720537; further: nearly all actives have a fitted effect of over 70% in size
An asterisk follows results filed as active. The call rests on the fitted dose curve; in most records, active means well fitted curve in the direction sought with a large enough effect; inconclusive means small, poorly fitted or top-dose-only effect, or another doubt; inactive means no such curve, though single readings can be large; an effect the other way counts as inactive or inconclusive. Potency means the concentration at half of the fitted maximal effect.

O=C(NC(=S)Nc1cccc(Cl)c1Cl)C1CC1 was read as ATXN viability inactive, ATXN2 expr inh 43%, GLP-1R agonist 11%, HepG2 tox-1 -24%, TGFb inhibitor 1.3µM*, GLP-1R inv ag inconclusive, TGFb CAGA inh 1.8µM*, HepG2 tox-2 3.7µM*, TGFb CCL64 inh 15µM* and COP TGFb inh 63%.
For CCC1(OC(=O)CN(C)C)C(=O)OCc2c1cc1n(c2=O)Cc2cc3c(N)cccc3nc2-1 (stereo not drawn) the results were ATXN viability inconclusive, ATXN2 expr inh inconclusive, GLP-1R agonist -28%, HepG2 tox-1 3%, TGFb inhibitor 3.2µM*, GLP-1R inv ag -76%, TGFb CAGA inh 5.8µM*, HepG2 tox-2 1.8µM*, TGFb CCL64 inh inconclusive and COP TGFb inh 16%.
Screening CCC1CCCCN1C(=O)Cn1c(=O)n(-c2ccccc2C(F)(F)F)c(=O)c2c(C)c(C(=O)N(C)C)sc21 (stereo not drawn) returned ATXN viability inactive, ATXN2 expr inh 7%, HepG2 tox-1 0%, TGFb inhibitor -13% and GLP-1R inv ag -13%.
Screening CCOC(=O)C(C)(C)Sc1ncnc2nc[nH]c12 returned ATXN viability inactive, ATXN2 expr inh 10%, GLP-1R agonist 5%, HepG2 tox-1 -3%, TGFb inhibitor inconclusive and GLP-1R inv ag 0%.
Screening CC(C)N(C(=O)[C@H]1C[C@H](CC(=O)NCC23CC4CC(CC(C4)C2)C3)C(=O)N2CCc3c([nH]c4ccc(Cl)cc34)[C@]12C)C(C)C returned ATXN viability inconclusive, ATXN2 expr inh inconclusive, GLP-1R agonist -2%, HepG2 tox-1 -76%, TGFb inhibitor 8.9µM*, GLP-1R inv ag -12%, TGFb CAGA inh 12µM*, HepG2 tox-2 inconclusive, TGFb CCL64 inh 13µM* and COP TGFb inh 53%.
Screening CCCc1cc(C(=O)Cc2ccc(C(=O)OCC)o2)c(O)cc1O returned ATXN viability inactive, ATXN2 expr inh -2%, GLP-1R agonist 0%, HepG2 tox-1 -7%, TGFb inhibitor -5% and GLP-1R inv ag inconclusive.
Cc1ccc(-c2cc(C(=O)N(Cc3ccccc3)Cc3ccco3)no2)cc1F was read as ATXN viability inactive, ATXN2 expr inh 12%, HepG2 tox-1 -22%, TGFb inhibitor -4% and GLP-1R inv ag inconclusive.
Screening C[C@H]1CCCCO[C@H](CN(C)CC2CCCCC2)[C@@H](C)CN([C@@H](C)CO)C(=O)c2cc(NS(=O)(=O)c3ccccc3)ccc2O1 returned ATXN viability inconclusive, ATXN2 expr inh -25%, GLP-1R agonist 27%, HepG2 tox-1 -62%, TGFb inhibitor 15% and GLP-1R inv ag inconclusive.
Screening CCN(CCO)CCCOc1ccc2c(Nc3cc(CC(=O)Nc4cccc(F)c4)[nH]n3)ncnc2c1 returned ATXN2 expr inh 1%.
For NC(=O)CC(NC(=O)Cc1cccc2ccccc12)c1ccc(N2CCCCCC2)c([N+](=O)[O-])c1 (stereo not drawn) the results were ATXN viability inconclusive, ATXN2 expr inh -12%, GLP-1R agonist 12%, HepG2 tox-1 -17%, TGFb inhibitor -28% and GLP-1R inv ag -26%.
`O=C(NCCc1nc2ccccc2n1Cc1c(F)cccc1Cl)c1ccco1` gave ATXN viability inactive, ATXN2 expr inh -24%, HepG2 tox-1 -14%, TGFb inhibitor inconclusive and GLP-1R inv ag 3%.
O=C(c1cccs1)N(Cc1nc2sc3c(c2c(=O)[nH]1)CCCC3)C1CCCC1 was read as ATXN viability inconclusive, ATXN2 expr inh -5%, GLP-1R agonist 5%, HepG2 tox-1 1%, TGFb inhibitor inconclusive, GLP-1R inv ag inconclusive, TGFb CAGA inh inconclusive, HepG2 tox-2 inconclusive, TGFb CCL64 inh inconclusive and COP TGFb inh 29%.
For O=C1CCC[C@@H]2[C@@H](Cc3ccccc3)[C@@H](Nc3ccccc3)C[C@@H]3CCN1[C@@H]32 the results were HepG2 tox-1 -8% and TGFb inhibitor inconclusive.
`CC(C)C[C@H](NC(=O)c1nc[nH]c1C(=O)N[C@@H](CCCCNC(=O)OC(C)(C)C)C(=O)OC(C)(C)C)C(=O)OC(C)(C)C` gave ATXN viability inconclusive, ATXN2 expr inh -27%, GLP-1R agonist -3%, HepG2 tox-1 -11%, TGFb inhibitor 18µM*, GLP-1R inv ag 5%, TGFb CAGA inh 8.2µM*, HepG2 tox-2 -20%, TGFb CCL64 inh 21µM* and COP TGFb inh 12%.
O=C(Nc1ccc(F)cc1)Nc1ccc(N2CCCC2)c(S(=O)(=O)Nc2ccccc2Cl)c1 was read as ATXN viability inconclusive, ATXN2 expr inh inconclusive, GLP-1R agonist -9%, HepG2 tox-1 -4%, TGFb inhibitor 4µM*, GLP-1R inv ag inconclusive, TGFb CAGA inh 4.1µM*, HepG2 tox-2 7.3µM*, TGFb CCL64 inh 5.8µM* and COP TGFb inh 109%.
`COc1ccc(Nc2nc(N3CCCC3)nc3ccccc23)c(OC)c1` gave ATXN viability 20µM*, ATXN2 expr inh 10µM*, GLP-1R agonist 1%, HepG2 tox-1 -58%, TGFb inhibitor 10µM*, GLP-1R inv ag 5%, TGFb CAGA inh inconclusive, HepG2 tox-2 inconclusive, TGFb CCL64 inh inconclusive and COP TGFb inh 66%.

Screening results as filed in PubChem BioAssay.
